# Reference: ChEMBL document CHEMBL1961873, “Compounds: GSK PKIS; Assays: Nanosyn kinase panel” (2012)
# Biological target: T1, cAMP-dependent protein kinase catalytic subunit PRKX (Homo sapiens) (UniProt P51817)
# T1 sequence (whole entry): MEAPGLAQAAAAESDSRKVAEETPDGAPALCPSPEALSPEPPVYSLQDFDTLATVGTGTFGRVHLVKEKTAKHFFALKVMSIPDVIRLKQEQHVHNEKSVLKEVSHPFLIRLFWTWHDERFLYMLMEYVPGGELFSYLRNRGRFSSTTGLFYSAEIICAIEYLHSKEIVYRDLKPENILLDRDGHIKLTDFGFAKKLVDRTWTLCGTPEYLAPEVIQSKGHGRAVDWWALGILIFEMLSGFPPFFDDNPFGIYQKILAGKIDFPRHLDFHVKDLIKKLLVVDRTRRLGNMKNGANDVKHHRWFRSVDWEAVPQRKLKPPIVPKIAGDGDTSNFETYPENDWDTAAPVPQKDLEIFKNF
# Settings: at 0.1 µM
row,Structure (SMILES),inhibition
1,Cc1ccc(O)cc1Nc1ccnc2cc(-c3ccccn3)ccc12,1.87%
2,COC(=O)c1sc(-n2cnc3cc(OC)c(OC)cc32)cc1OCc1ccccc1C(F)(F)F,-0.14%
3,COc1cc2ncn(-c3cc(OCc4ccccc4C(F)(F)F)c(C(=O)N(C)C)s3)c2cc1OC,-0.01%
4,CC(C)COC(=O)c1ccc2c(c1)/C(=C/Nc1ccc(S(N)(=O)=O)cc1)C(=O)N2,6.36%
5,CCc1nn2ncccc2c1-c1ccnc(NC2CC2)n1,1.66%
6,CC(=O)Nc1cccc(C#Cc2cncnc2Nc2ccc(OCc3cccc(F)c3)c(Cl)c2)c1,1.66%
7,CCn1cc(-c2ccnc3[nH]ccc23)c(-c2cccc(NC(=O)Nc3ccc(OCc4ccccc4)cc3)c2)n1,4.18%
8,COc1ccc(-c2nn3ncccc3c2-c2ccnc(Nc3ccc4c(c3)OCCO4)n2)cc1,0.59%
9,COC(=O)Nc1nc2ccc(S(=O)(=O)c3ccc(NC(=O)Nc4cc(C(F)(F)F)ccc4F)cc3)cc2[nH]1,0.54%
10,Cc1ccc2c(-c3ccnc(Nc4ccccc4)n3)c(-c3ccc(F)cc3)nn2n1,1.83%
11,COc1cccc(-n2ncc3c(N/N=C/c4ccc(F)cc4)ncnc32)c1,2.4%
12,CCn1c(-c2nonc2N)nc2c(C#CC(C)(C)O)ncc(OC3CCNCC3)c21,74.4%
13,Nc1ncc(-c2cccc(S(N)(=O)=O)c2)c2scc(-c3ccc(F)c(Cl)c3)c12,1.86%
14,O=C(Nc1n[nH]c2cc(-c3ccc(F)cc3)ccc12)C1CC1,2.23%
15,[O-][S+]1CCN(Cc2ccc(-c3ccc4ncnc(Nc5ccc(OCc6cccc(F)c6)c(Cl)c5)c4c3)o2)CC1,2.88%
16,Fc1cccc(COc2ccc(Nc3ncnc4sc(-c5ccco5)cc34)cc2Cl)c1,2.01%
17,NS(=O)(=O)c1ccc(Nc2ncc(-c3ccccc3)o2)cc1,2.08%

row,Structure (SMILES),inhibition
1,CCNC(=O)O[C@H]1CN[C@H](C#Cc2cc3ncnc(Nc4ccc(OCc5cccc(F)c5)c(Cl)c4)c3s2)C1,-0.14%
2,CCN(CC)S(=O)(=O)c1ccc(OC)c(Nc2ncc(-c3ccccc3)o2)c1,0.38%
3,COc1ccc(-c2oc3ncnc(N)c3c2-c2ccc(NC(=O)Nc3cc(C(F)(F)F)ccc3F)cc2)cc1,4.23%
4,CNC(=O)c1cc(-c2ccc(F)cc2)cc(-c2ccc(S(=O)(=O)N3CCCC3)cc2)c1N,2.59%
5,CCn1c(-c2nonc2N)nc2ccccc21,3.21%
6,CCn1c(-c2nonc2N)nc2c(C#CC(C)(C)O)nc(OC[C@H](N)c3ccccc3)cc21,84.2%
7,CCn1c(-c2nonc2N)nc2cnc(Oc3cccc(NC(=O)c4ccc(N(C)C)cc4)c3)cc21,12.9%
8,COc1ccc(CNC(=O)c2ccc(-c3cc(-c4nnc(C)o4)ccc3C)cc2)cc1,3.88%
9,Clc1ccc(-c2nn3ncccc3c2-c2ccnc(Nc3ccccc3)n2)cc1,2.16%
10,COc1cc(/C=N/Nc2ncnc3[nH]ncc23)ccc1O,1.69%
11,CCOc1ccc2c(-c3ccnc(Nc4cccc(C(F)(F)F)c4)n3)cnn2n1,0.1%
12,NS(=O)(=O)c1ccc(N/N=C2\C(=O)Nc3ccc4ncccc4c32)cc1,-0.15%
13,O=C(O[C@H]1CN[C@H](C#Cc2cc3ncnc(Nc4ccc(Cc5ccccc5)cc4)c3s2)C1)N1CCOCC1,3.27%
14,FC(F)(F)c1cccc(-c2nn3ncccc3c2-c2ccnc(Nc3ccc4c(c3)OCCO4)n2)c1,0.27%
15,c1cc(-c2cnn3nc(N4CCOCC4)ccc23)nc(NC2CC2)n1,1.09%
16,COc1ccc(-c2cc3c(N)ncnc3o2)cc1,0.58%

# Biological target: T1, cAMP-dependent protein kinase catalytic subunit PRKX (Homo sapiens)
# Settings: at 1 µM
row,Structure (SMILES),inhibition
1,Cc1ccc(O)cc1Nc1ccnc2cc(-c3ccccn3)ccc12,-2.49%
2,COC(=O)c1sc(-n2cnc3cc(OC)c(OC)cc32)cc1OCc1ccccc1C(F)(F)F,0.19%
3,COc1cc2ncn(-c3cc(OCc4ccccc4C(F)(F)F)c(C(=O)N(C)C)s3)c2cc1OC,-0.4%
4,CC(C)COC(=O)c1ccc2c(c1)/C(=C/Nc1ccc(S(N)(=O)=O)cc1)C(=O)N2,13.5%
5,CCc1nn2ncccc2c1-c1ccnc(NC2CC2)n1,0.72%
6,CC(=O)Nc1cccc(C#Cc2cncnc2Nc2ccc(OCc3cccc(F)c3)c(Cl)c2)c1,1.17%
7,CCn1cc(-c2ccnc3[nH]ccc23)c(-c2cccc(NC(=O)Nc3ccc(OCc4ccccc4)cc3)c2)n1,4.31%
8,COc1ccc(-c2nn3ncccc3c2-c2ccnc(Nc3ccc4c(c3)OCCO4)n2)cc1,-0.08%
9,COC(=O)Nc1nc2ccc(S(=O)(=O)c3ccc(NC(=O)Nc4cc(C(F)(F)F)ccc4F)cc3)cc2[nH]1,-0.36%
10,Cc1ccc2c(-c3ccnc(Nc4ccccc4)n3)c(-c3ccc(F)cc3)nn2n1,-0.36%
11,COc1cccc(-n2ncc3c(N/N=C/c4ccc(F)cc4)ncnc32)c1,4.79%
12,CCn1c(-c2nonc2N)nc2c(C#CC(C)(C)O)ncc(OC3CCNCC3)c21,89%
13,Nc1ncc(-c2cccc(S(N)(=O)=O)c2)c2scc(-c3ccc(F)c(Cl)c3)c12,1.14%
14,O=C(Nc1n[nH]c2cc(-c3ccc(F)cc3)ccc12)C1CC1,3.66%
15,[O-][S+]1CCN(Cc2ccc(-c3ccc4ncnc(Nc5ccc(OCc6cccc(F)c6)c(Cl)c5)c4c3)o2)CC1,2.98%
16,Fc1cccc(COc2ccc(Nc3ncnc4sc(-c5ccco5)cc34)cc2Cl)c1,2.86%
17,NS(=O)(=O)c1ccc(Nc2ncc(-c3ccccc3)o2)cc1,2.5%

row,Structure (SMILES),inhibition
1,CCNC(=O)O[C@H]1CN[C@H](C#Cc2cc3ncnc(Nc4ccc(OCc5cccc(F)c5)c(Cl)c4)c3s2)C1,-0.33%
2,CCN(CC)S(=O)(=O)c1ccc(OC)c(Nc2ncc(-c3ccccc3)o2)c1,0.62%
3,COc1ccc(-c2oc3ncnc(N)c3c2-c2ccc(NC(=O)Nc3cc(C(F)(F)F)ccc3F)cc2)cc1,3.47%
4,CNC(=O)c1cc(-c2ccc(F)cc2)cc(-c2ccc(S(=O)(=O)N3CCCC3)cc2)c1N,1.29%
5,CCn1c(-c2nonc2N)nc2ccccc21,5.67%
6,CCn1c(-c2nonc2N)nc2c(C#CC(C)(C)O)nc(OC[C@H](N)c3ccccc3)cc21,87.1%
7,CCn1c(-c2nonc2N)nc2cnc(Oc3cccc(NC(=O)c4ccc(N(C)C)cc4)c3)cc21,55.8%
8,COc1ccc(CNC(=O)c2ccc(-c3cc(-c4nnc(C)o4)ccc3C)cc2)cc1,6.21%
9,Clc1ccc(-c2nn3ncccc3c2-c2ccnc(Nc3ccccc3)n2)cc1,2.02%
10,COc1cc(/C=N/Nc2ncnc3[nH]ncc23)ccc1O,3.71%
11,CCOc1ccc2c(-c3ccnc(Nc4cccc(C(F)(F)F)c4)n3)cnn2n1,-0.76%
12,NS(=O)(=O)c1ccc(N/N=C2\C(=O)Nc3ccc4ncccc4c32)cc1,2.43%
13,O=C(O[C@H]1CN[C@H](C#Cc2cc3ncnc(Nc4ccc(Cc5ccccc5)cc4)c3s2)C1)N1CCOCC1,3.94%
14,FC(F)(F)c1cccc(-c2nn3ncccc3c2-c2ccnc(Nc3ccc4c(c3)OCCO4)n2)c1,-1.55%
15,c1cc(-c2cnn3nc(N4CCOCC4)ccc23)nc(NC2CC2)n1,-0.73%
16,COc1ccc(-c2cc3c(N)ncnc3o2)cc1,0.29%
